Screens as filed in PubChem.
USP17 inh: blocks human USP17 ubiquitin-rhodamine cleavage. inhibition, % at 50 µM. A8MUK1. actives 6.5% (n = 47,000). purified USP17, Ub-rhodamine cleavage fluorescence, 3 h
OTUD3 block: human OTUD3 deubiquitinase inhibition | actives 0.7% (n = 47,000) | Q5T2D3 | inhibition, % at 25 µM | purified OTUD3, Ub-rhodamine fluorescence, 2 h
USP30 inh: human USP30 deubiquitinase inhibition | Q70CQ3 | purified USP30, Ub-rhodamine cleavage fluorescence | inhibition, % at 25 µM | actives 5.3% (n = 47,000)
USP28 inh: blocks human USP28 ubiquitin-rhodamine cleavage; Q96RU2; purified USP28, Ub-rhodamine cleavage fluorescence, 30 min; inhibition, % at 25 µM; actives 3% (n = 47,000); AID 1645857
* marks the source's active call; other numbers are inactive results; i = inactive; . = no result shown. Only some compounds are listed: those with a hit (about 12% of all), similar ones and a draw of the others. Rule as the data show it: active = inhibition above about 30%; inactive = the rest.

SMILES	USP17 inh	OTUD3 block	USP30 inh	USP28 inh
O=C(COc1ccccc1)N1CCCC(c2[nH]nc3nccnc23)C1 (centres undefined)	-7	-8	-6	-3
O=C1N(Cc2ccc(F)cc2)CCN1c1ccc(C(F)(F)F)cn1	4	18	23	65*
Cc1cc2nc(N3CCOCC3)n(CC(=O)Nc3cccc(F)c3)c(=O)c2n1C	38*	2	13	-1
COc1ccc(CNC(=O)CN2C(=O)C3CCCC3=Nc3ccccc32)cc1 (centres undefined)	22	25	33*	14
COc1ccccc1OCC(=O)Nc1ccc2c(c1)CN(C(=O)c1ccco1)CC2	33*	10	22	36*
CCN1CCc2nc(NC(=O)CCCOc3ccc(C(C)=O)cc3)sc2C1	44*	7	36*	13
CC1CCCCN1S(=O)(=O)c1ccc(C(=O)Nc2ccc(S(N)(=O)=O)cc2)cc1 (centres undefined)	56*	18	71*	35*
O=C(c1ccc2nc[nH]c2c1)N1CCN(c2ncccn2)CC1	7	-7	0	-10
Cn1c(CSc2ncn[nH]2)nc2ccccc21	-6	-8	5	-3
CC(C)c1cccc(C(C)C)c1NC(=O)CCCN1C(=O)NC2(CCCC2)C1=O	4	0	6	-7
CC1CCCN(S(=O)(=O)c2ccc3c(c2)NC(=O)CCS3)C1 (centres undefined)	3	-1	.	.
C=C[C@@]1(C)CC[C@H]2C(=CC[C@@H]3[C@]2(C)CC[C@H](O)[C@]3(C)CO[C@@H]2O[C@H](CO)[C@@H](O)[C@@H](O)[C@@H]2O)C1	2	-3	-19	-9
CC1=C(C)C(c2c(-c3ccc(C)cc3)[nH]c3ccccc23)N(C(C)(C)C)C1=O (centres undefined)	94*	4	10	12
COc1ccc(C2c3c(C)nn(-c4ccccc4)c3N=C3C(=O)Nc4ccccc4N32)cc1 (centres undefined)	-15	-8	-36	-9
COc1cc(NC(=O)Cn2nc(-c3ccc(F)cc3)ccc2=O)ccc1-n1cnnn1	79*	19	43*	15
COc1ccc(OC)c2sc(N(Cc3ccncc3)C(=O)c3ccco3)nc12	24	13	43*	18
COc1ccc(/C(C#N)=C\c2ccc3c(c2)OCO3)cc1	29	21	35*	33*
COCCC(=O)N1C[C@@H](c2ccc(F)c(F)c2)[C@@]2(CCCC(=O)N2)C1	11	9	16	13
COCCCn1c(C(=O)Nc2cc(Cl)ccc2OC)cc2c(=O)n3cccc(C)c3nc21	-33	-1	-14	-18
O=C(COc1ccc(Cl)cc1)Nc1ccc(S(=O)(=O)Nc2ccccc2)cc1	41*	7	38*	21
Cc1cc(C)c2c(c1)cc(C)c1nn(CC(N)=O)c(=O)n12	6	2	10	0
O=C1CC(C(=O)Nc2ccccc2Cl)n2nc(-c3ccccc3)cc2N1 (centres undefined)	72*	13	27	9
O=C(c1cn(-c2ccc(S(=O)(=O)N3CCCC3)cn2)cn1)N1CCOCC1	18	15	21	12
COc1cnc(CSc2ncccn2)cc1OCC(=O)Nc1cc(C)ccc1C	-16	-5	55*	-17
COc1ccc(-c2ccnc(SCC(=O)Nc3ccccc3F)n2)cc1	71*	21	65*	23
SMILES	USP17 inh	OTUD3 block	USP30 inh	USP28 inh
CCOc1ccc(CCNC(=O)c2cccc3c2C(=O)N(CCOC)C3)cc1OCC	-16	-1	-9	53*
Cc1ccc(C(=O)N2CCc3cc(-c4csc(NC(=O)Cn5nnc6ccccc65)n4)ccc32)cc1	43*	29	8	23
Cc1ccc(C)c(Nc2nc(NCc3ccccc3)c3ccccc3n2)c1	51*	33*	82*	61*
COc1ccc(Sc2cc(C(F)(F)F)nc(-c3ccccn3)n2)cc1	-6	0	17	1
O=C1N[C@H]2CCCN(C(=O)c3cncc(O)c3)[C@H]2C/C=C/CCOc2ccccc21	-3	-5	-11	-5
CC(C)CCn1c(=O)c2ccccc2n2c(CCC(=O)NCc3cccnc3)nnc12	10	11	19	3
CCN(CC)c1ccc(C(=O)CN2CCC(S(=O)(=O)c3ccc(C)cc3)CC2)cc1	4	-16	-55	-16
O=C(COc1nc2ccccc2nc1N1CCOCC1)N1CCc2ccccc21	-126	-156	i	-173
Cc1cccc(NC(=O)COc2cc(C)nc(N3CCCCC3)n2)c1	.	18	30*	14
